PubChem BioAssay (NCI)
The panel holds about 79,000 compounds, 15% with a hit somewhere; the sample as a whole holds those more often. Active and inactive are the calls of the source. No stated cut-off is given here; in the data, active means growth inhibition above about 70%; inactive means the rest.

Legend:
[1] = NCI Yeast Anticancer Drug Screen. Data for the rad50 strain (AID 155);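 further: 0% = growth of vehicle-only cultures of the same strain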; conditions: S. cerevisiae rad50 strain growth inhibition; at 50.0 µM; active compounds read high
Summary of the method: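 Vehicle-treated cultures provide the reference for the growth inhibition reported for compound-exposed, repair-deficient yeast.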

[2] = NCI Yeast Anticancer Drug Screen. Data for the mec2-1 strain (AID 157); conditions: S. cerevisiae mec2-1 strain, at 50.0 µM, active compounds read high
Summary of the method: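 Yeast mec2-1 mutant treated with compound. Readout: growth inhibition vs vehicle controls.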

[3] = NCI Yeast Anticancer Drug Screen. Data for the sgs1 mgt1 strain (AID 161);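 further: 0% = growth of cultures given vehicle only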; conditions: S. cerevisiae sgs1 mgt1 strain, at 50.0 µM, active compounds read high
Summary of the method: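 Read-out: growth inhibition vs vehicle controls. Cells: mutant yeast strain deficient in DNA damage repair.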

[4] = NCI Yeast Anticancer Drug Screen. Data for the cln2 rad14 strain (AID 165);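 further: 0% = growth equal to vehicle treated cultures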; conditions: S. cerevisiae cln2 rad14 strain, at 50.0 µM, active compounds read high
Summary of the method: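 cln2 rad14 yeast strain; compound exposure; growth inhibition read vs vehicle controls.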

[5] = NCI Yeast Anticancer Drug Screen. Data for the bub3 strain (AID 167); conditions: S. cerevisiae bub3 mutant strain, at 50.0 µM, active compounds read high
Summary of the method: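 Mutant yeast screening strain plus compound; vehicle-treated cultures serve as the 0% inhibition reference.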

[6] = NCI Yeast Anticancer Drug Screen. Data for the mlh1 rad18 strain (AID 175); conditions: S. cerevisiae mlh1 rad18 strain growth inhibition; at 50.0 µM; active compounds read high
Summary of the method: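 Yeast w/ defined DNA-repair lesions; compound exposure; growth vs vehicle controls → % inhibition.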

Measured: growth inhibition

CCC(/C=N\NC(=O)CCCC(=O)N/N=C/C(CC)CC)CC
inactive: [1] -0.5% | [2] -8.5% | [3] -18.6% | [4] 5.65% | [5] 5.8% | [6] -0.35%

O=C1c2ccccc2C(=O)C2CC(c3ccccc3)=CCC12 (stereo not drawn)
inactive: [1] 10.6% | [2] 10.1% | [3] -5.8% | [4] -35.6% | [5] 52.9% | [6] 0.9%

O=C1CCNC/C1=C\c1ccccc1
inactive: [1] 6.25% | [2] -14.3% | [3] 8.9% | [4] 13.4% | [5] -19.2% | [6] 6.55%

COc1ccc(C(=O)c2ccc(Cl)s2)cc1
inactive: [1] 8.4% | [2] -4.85% | [3] 22.4% | [4] -13.2% | [5] 21% | [6] 5.1%

Cn1cnc2c(Oc3ccc(Cl)cc3)ncnc21
inactive: [1] -7.35% | [2] -14.5% | [3] 5.25% | [4] 8.85% | [5] -22.7% | [6] 5.5%

COc1cc(C(O)CCBr)c(OC)cc1C (stereo not drawn)
inactive: [1] -23.2% | [2] -19.8% | [3] -20.2% | [4] -0.85% | [5] -1.4% | [6] 19.9%

CNCCS(=O)(=O)O
inactive: [1] 13.9% | [2] -3.05% | [3] 1.7% | [4] -6.3% | [5] 13.6% | [6] 9.25%

CCC(C)(C(=O)O)c1ccccc1 (stereo not drawn)
inactive: [1] 4.1% | [2] -5.85% | [3] -3.95% | [4] -15.1% | [5] -42.5% | [6] 15.7%

CC(C)S(=O)(=O)c1s[nH]c(=O)c1-c1ccccc1
inactive: [1] -14.9% | [2] -0.1% | [3] 12.2% | [4] 5.75% | [5] -4.15% | [6] -1.2%

O=S(O)c1cc(Cl)c(O)c(Cl)c1
inactive: [1] -7.1% | [2] 1.3% | [3] -7.05% | [4] -37.5% | [5] -5.1% | [6] -2.75%

C/C=C(\CC)C(C)(C#N)C(=O)OCC (stereo not drawn)
inactive: [1] -13.3% | [2] -33.3% | [3] -21.2% | [4] -3.45% | [5] -27.8% | [6] -29.1%

CC(=O)OC/C=C(C)/C=C/C=C(C)/C=C/C1=C(C)CCCC1(C)C
inactive: [1] -15.4% | [2] -34% | [3] -20.3% | [4] -2.25% | [5] 12.5% | [6] -55%

CC(=O)OCC1OC(n2ncnc2CBr)C(OC(C)=O)C(OC(C)=O)C1OC(C)=O (stereo not drawn)
inactive: [1] 30% | [2] -3.4% | [3] 12.4% | [4] 8.45% | [5] -4.8% | [6] 10.6%

CSc1cc(/C=C/c2ccccc2)ccc1N
inactive: [1] 1% | [2] 1.5% | [3] -9.45% | [4] -33.5% | [5] 5.25% | [6] 2%

CN(C)CCN1C(=O)c2c(c3cccn3c3c2cnn3-c2ccccc2)C1=O
inactive: [1] 36.8% | [2] 12.1% | [3] 34% | [4] -43% | [5] 4.9% | [6] 32.6%

CCN(CC)c1c(C)nnn1C1OC(COC(C)=O)C(OC(C)=O)C(OC(C)=O)C1OC(C)=O (stereo not drawn)
inactive: [1] -0.8% | [2] -10.9% | [3] -19.9% | [4] 3.15% | [5] 11.8% | [6] -12%

COc1cccc(C(c2cc3c(cc2O)OCO3)N2CCOCC2)c1O (stereo not drawn)
active: [6] 77.4%
inactive: [1] 15.9% | [2] 30.6% | [3] 51.4% | [4] 8.7% | [5] 1.35%

Fc1ccccc1-c1nnc(-c2ccccc2F)o1
inactive: [1] 1.65% | [2] 8.3% | [3] 6.85% | [4] 10.8% | [5] 48.2% | [6] 1.3%

CC(C)(C)/C=C/N1N=NC(c2ccccc2)(c2ccccc2)C1=O
inactive: [1] 32.6% | [2] 19% | [3] 23.1% | [4] -13.2% | [5] 22.1% | [6] 26.7%

Cc1cccc(C(=O)N(C)C(c2ccco2)P(=O)(c2ccccc2)c2ccccc2)c1 (stereo not drawn)
inactive: [1] 19.9% | [2] -16.4% | [3] 68.2% | [4] 27.1% | [5] 33.1% | [6] 2.9%

Cc1cccc(C)c1NCC(=O)NN
inactive: [1] 9.5% | [2] 6.05% | [3] 0.85% | [4] -22.9% | [5] 5.85% | [6] 8.55%

COc1cc(C)cc2c1C(=O)C(Br)=CC2=O
active: [1] 91.2% | [2] 92.3% | [3] 91.9% | [4] 91.8% | [5] 91.8% | [6] 89.8%

COc1ccc(CNc2ncccn2)cc1
inactive: [1] 14.1% | [2] -23.7% | [3] 0.7% | [4] 9.5% | [5] -12% | [6] 13.5%

CCC(Cl)COP(=O)(CC(Cl)CC)OC(C)P(=O)(OCC(Cl)CC)OCC(Cl)CC (stereo not drawn)
active: [1] 98% | [2] 98.3% | [3] 98.7% | [4] 97.5% | [5] 97.2% | [6] 98.4%

NCCCNCCCCN1CCOC1=O
inactive: [1] 2.8% | [2] 1.65% | [3] -3.1% | [4] -6.6% | [5] -11.3% | [6] -17.9%

COc1ccc(CCCN2c3ccccc3Sc3ccccc32)cc1
inactive: [1] -6.1% | [2] -3.35% | [3] -21.2% | [4] -23.9% | [5] -19.9% | [6] -5.7%

Cc1cc2c(cc1Cl)SC(NNc1ccc([N+](=O)[O-])cc1)=NS2(=O)=O
inactive: [1] 34.6% | [2] 2.4% | [3] 4.6% | [4] -7.85% | [5] -19.6% | [6] 26.9%

CC(C)(c1ccccc1)c1ccc(Oc2ccc(C#N)c(C#N)c2)cc1
inactive: [1] -27.2% | [2] -7.6% | [3] -14% | [4] 3.3% | [5] -35.8% | [6] -21.6%

CCCCCCCCCCCCCCCCS(=O)(=O)N/N=C(/c1cccc(N)c1)N1CCOCC1
inactive: [1] -29.6% | [2] -40.8% | [3] -13.2% | [4] 4.2% | [5] -7.75% | [6] -21.2%

c1ccc(-c2cnc(-c3ccccc3)cn2)cc1
inactive: [1] 1.3% | [2] 10.6% | [3] -6.15% | [4] 41.6% | [5] 6.75% | [6] -15.4%

CC1(C)CC2(C)OC3(C)CC(C)(C)OC3(C)OC2(C)O1 (stereo not drawn)
inactive: [1] 0.05% | [2] 6.45% | [3] 8.55% | [4] -34.2% | [5] 22.4% | [6] -10.3%

COc1cc(C)c2cccc(C)c2n1
inactive: [1] 6.6% | [2] 3.85% | [3] -0.4% | [4] -32.2% | [5] -8.8% | [6] 8.7%

CNC(=O)c1ccc[n+](CC(=O)NCc2ccccc2)c1
inactive: [1] -1.8% | [2] -11.3% | [3] -15.8% | [4] -2.25% | [5] -1.5% | [6] -15.6%

C=C1C(=O)SC(=NCc2ccccc2)N1C
inactive: [1] 24.4% | [2] 16.4% | [3] 19.9% | [4] 19.9% | [5] 0% | [6] 25.8%

CC1(C)CC[C@]2(C(=O)O)CC[C@]3(C)C(=CC[C@@H]4[C@@]5(C)CC[C@@H]6OC(C)(C)OC[C@@]6(C)[C@@H]5CC[C@]43C)[C@H]2C1
inactive: [1] 3.7% | [2] 10.8% | [3] -19.9% | [4] -5.1% | [5] -8.65% | [6] -62.6%

COC(=O)c1cn2ccc3ccccc3c2c1C(=O)OC
inactive: [1] -3.95% | [2] 2.15% | [3] 9% | [4] -0.25% | [5] -15.7% | [6] 15.5%

CC(=O)N1CC=CCC1
inactive: [1] -16.6% | [2] 5.85% | [3] -17.9% | [4] -7.5% | [5] -1.55% | [6] -2.85%

O=S(=O)(Cl)c1cc(Cl)ccc1Cl
inactive: [1] 24.8% | [2] -19.8% | [3] -17.1% | [4] -72.2% | [5] -3.6% | [6] -4.1%
